# Columns and labels:
# Conditions in all cases: concentration: 1 μM, replicates: in singlicate; n = 1
# [1] = tested on: PDGFRB
# [2] = tested on: PDPK1
# [3] = tested on: PFTAIRE2
# [4] = tested on: T1, PFTK1
# T1 construct: gene CDK14
# [5] = tested on: PHKG1
# [6] = tested on: PHKG2
# [7] = tested on: PIK3C2B
# [8] = tested on: PIK3C2G
# [9] = tested on: PIK3CA
# [10] = tested on: PIK3CB
# [11] = tested on: PIK3CD
# [12] = tested on: PIK3CG
# [13] = tested on: T2, PIK4CB
# T2 construct: gene PI4KB
# [14] = tested on: PIKFYVE
# [15] = tested on: PIM1
# [16] = tested on: PIM2
# [17] = tested on: PIM3
# [18] = tested on: PIP5K1A
# [19] = tested on: PIP5K1C
# [20] = tested on: PIP5K2B
# 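Note: KINOMEscan kinase panel screen.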
SMILES,%Inh [1] [%],%Inh [2] [%],%Inh [3] [%],%Inh [4] [%],%Inh [5] [%],%Inh [6] [%],%Inh [7] [%],%Inh [8] [%],%Inh [9] [%],%Inh [10] [%],%Inh [11] [%],%Inh [12] [%],%Inh [13] [%],%Inh [14] [%],%Inh [15] [%],%Inh [16] [%],%Inh [17] [%],%Inh [18] [%],%Inh [19] [%],%Inh [20] [%]
O=c1cc(N2CCOCC2)nc2n(Cc3cccc(Cl)c3)ccn12 [GSK2296823],15,0,14,18,0,0,6,0,0,98.5,68,0,2,0,0,0,0,0,8,11
FC(F)(F)c1cc(Nc2nccc(-c3c(-c4ccc(Cl)cc4)nn4ncccc34)n2)ccc1Cl [GW829351],3,0,0,0,0,0,0,0,0,0,0,0,0,16,0,0,0,10,0,0
CCn1c(-c2ccncc2)nc2cnccc21 [SB-735216],1,0,0,3,3,0,19,0,0,0,0,14,21,0,0,0,21,28,0,23
O=C(CCO)NCCn1ccc2ncnc(Nc3ccc(Oc4cccc(C(F)(F)F)c4)c(Cl)c3)c21,0,0,0,19,0,3,0,0,0,0,0,0,0,34,0,0,0,0,41,5
Cl.c1ccc(Cn2ccc3cc(Nc4ncnc5ccccc45)ccc32)cc1 [GW275568],35,22,28,29,0,23,31,3,14,0,0,21,24,0,27,1,23,0,34,6
Cl.Fc1ccccc1COc1ccc(Nc2ncnc3ccc(-c4nnc(C(F)(F)F)o4)cc23)cc1Cl [GW424170],20,0,6,0,0,7,0,0,0,0,0,0,0,0,0,0,0,66,36,7
Nc1nc(-c2ccc3c(N)n[nH]c3c2)cc(N2CCC[C@@H](C(=O)Nc3ccccc3)C2)n1.O=C(O)C(F)(F)F.O=C(O)C(F)(F)F [GSK2288359],31,–,18,16,0,2,1,42,4,0,31,13,6,4,20,0,5,0,30,8
Nc1n[nH]c2nnc(-c3ccccc3)cc12 [SB-517389],5,0,17,24,0,1,0,0,0,0,0,0,8,0,8,0,0,0,0,18
NC(=O)c1sc(-n2cnc3ccccc32)cc1OCc1ccccc1F [GSK1024306],2,19,7,6,0,0,0,0,0,0,39,0,0,20,21,0,0,0,53,0
COc1cc2ncnc(Nc3ccc(OCc4ccccc4Br)c(Cl)c3)c2cc1OC.Cl [GI261590],0,0,4,29,3,0,0,0,0,45,0,0,0,28,0,0,15,34,56,11
Fc1cccc(COc2ccc(Nc3ncnc4nn5ccccc5c34)cc2Cl)c1 [GW689066],13,0,4,0,2,0,0,0,0,41,0,0,0,0,0,0,0,40,43,7
CC(C)(C)c1ccc(-n2cnc3c(N)ncnc32)cc1 [SKF-97263],31,5,16,32,0,0,100,12,100,0,28,100,30,0,9,0,0,0,0,2
CCC(CC)(CC)n1cnc2c(N)ncnc21 [SKF-97620],0,0,0,0,0,0,0,9,6,27,22,5,40,33,0,6,5,30,9,0
COc1cc2c(Nc3cccc(NC(=O)c4ccccc4)c3)ncnc2cc1OCCCN1CCOCC1 [GSK223810],85,100,16,0,5,12,0,0,0,0,0,0,0,0,0,0,5,0,26,2
Cc1ccc(NC(=O)c2cccc(C#N)c2)cc1-c1ccc(C(=O)Nc2ccncc2)cc1 [GSK1398463],100,17,13,27,2,0,5,4,6,0,1,0,11,0,9,0,0,0,38,23
FC(F)(F)c1ccc(-c2cc(-c3c[nH]nc3-c3ccccn3)ccn2)cc1 [GW599550],30,5,20,19,0,21,0,0,3,0,0,1,0,22,19,0,51,18,74,17
Cn1cc(-c2ccc3c(c2)CCN3C(=O)Cc2cccc(C(F)(F)F)c2)c2c(N)ncnc21 [GSK2606414],55,6,18,0,6,0,0,2,0,0,0,0,6,0,0,0,0,0,0,0
Cl.Cn1ccc(-c2cccc(Nc3ccnc4cc(-c5nccs5)ccc34)c2)n1 [GW525701],40,0,0,5,0,0,0,0,0,0,0,0,0,30,12,0,0,48,36,14
CN1CCC(n2cnc(-c3ccc(F)cc3)c2-c2ccnc(NC3CCNCC3)n2)CC1 [SB-229482],29,0,17,0,0,16,0,0,0,37,0,34,31,40,1,0,2,0,0,0

# From PMC5540273 (PLoS ONE, 2017)
